The sample as a whole holds a higher share of hits than the screen did.
Tgondii IFNg: blocks Toxoplasma gondii growth in the presence of IFN-gamma; hit rate 3.8% among 69,000; activity change, negative = inhibition, % (concentration not given with the values); Toxoplasma gondii growth in IFN-gamma-treated host cells; active compounds read low; in the data active = activity change below about -70%, passing the limit was not always enough;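 note: host cells are HeLa cells infected with Toxoplasma gondii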
Large screens that a line does not name were inactive; ! = not confirmed by another sample.

CN(C)C(=O)COCC12CCCOC1CCN(S(=O)(=O)C1CC1)C2 (configuration not stated)	none
COc1ccc(S(=O)(=O)N(C)C[C@H]2OCCCC[C@H](C)Oc3ccc(NC(=O)Cc4ccccc4)cc3C(=O)N([C@@H](C)CO)C[C@@H]2C)cc1	Tgondii IFNg -108
CCCCOc1ccc(S(=O)(=O)N(Cc2ccccc2)Cc2ccccc2)cc1	none
COc1ccc(-n2c(=O)c(C(=O)NC(C)C)c(O)c3cccnc32)cc1	none
C[C@@H]1CN([C@@H](C)CO)C(=O)c2cc(NS(=O)(=O)c3ccc(Cl)cc3)ccc2O[C@@H](C)CCCCO[C@@H]1CN(C)Cc1ccncc1	Tgondii IFNg -113
CCOc1cccc(C2c3[nH]c4ccccc4c3CCN2C(=O)c2ccccc2F)c1 (configuration not stated)	none
C[C@H]1CCCCO[C@H](CN(C)S(=O)(=O)c2ccccc2)[C@@H](C)CN([C@@H](C)CO)C(=O)c2cc(NC(=O)Nc3ccc4c(c3)OCO4)ccc2O1	Tgondii IFNg -91
Cc1cc(N2CCCN(CC3CCOC3)CC2)ccn1 (configuration not stated)	none
COc1ccc(Cl)cc1C(=O)NCCc1sc(-c2cccc(F)c2)nc1C	none
C[C@@H]1CN([C@H](C)CO)C(=O)c2cc(/C=C/c3ccccc3)cnc2O[C@@H]1CN(C)S(=O)(=O)c1ccccc1F	Tgondii IFNg -88
CCc1noc(C)c1C(=O)N1CCS(=O)(=O)CC1	none
CCN1CCCCC1CNC(=O)Cn1nc(C)c(C)c1C (configuration not stated)	none
Cc1noc(C)c1NC(=O)Nc1ccc2c(c1)C(=O)N([C@H](C)CO)C[C@H](C)[C@H](CN(C)S(=O)(=O)c1cccs1)OCCCC[C@@H](C)O2	none
C[C@H](CO)N1C[C@H](C)[C@@H](CN(C)Cc2ccccc2)Oc2c(NC(=O)Cc3cn(C)c4ccccc34)cccc2C1=O	Tgondii IFNg -93
OC1(C(F)(F)F)CC(c2ccncc2)=NN1 (configuration not stated)	none
Cc1cccc(NC(=O)CN2C(=O)CCc3cc(S(=O)(=O)N4CCC(C)CC4)ccc32)c1	none
CNC(=O)[C@@H]1CC2CN(S(=O)(=O)c3ccccc3)CC2N1C(C)=O (some centres not stated)	none
Cc1cc(C)nc(Nc2cccc(C(=O)O)c2)n1	none
C[C@@H]1CCCCO[C@@H](CN(C)Cc2ccc(Cl)c(Cl)c2)[C@H](C)CN([C@H](C)CO)C(=O)c2cc(NS(=O)(=O)c3cccs3)ccc2O1	none
CN1c2ccccc2C(=O)N2CCc3c([nH]c4ccccc34)C21 (configuration not stated)	Tgondii IFNg -80.2
Cc1cc(C)c(N(Cc2ccccc2)S(=O)(=O)c2ccc(OCCNC(=O)c3cc4ccccc4o3)cc2)c(C(=O)NO)c1	Tgondii IFNg -72!
CNC(=O)[C@H]1C[C@@H]2CN(Cc3ccoc3)C[C@@H]2N1C	none
COc1ccc2c(c1)NC1(CCN(S(=O)(=O)c3ccc(Cl)s3)CC1)c1cccn1-2	none
c1ccc(NCc2cn3c(n2)CN(c2ncccn2)CC3)nc1	none
COc1ccc(CN2CCCC(N3CCc4cc(OC)c(OC)cc4C3C)C2)cc1O (configuration not stated)	none
O=C(c1ccccc1NCc1cccs1)N1C[C@H]2CC[C@H]1C2	none
COc1ccc2[nH]c(-c3nc(CCN(C)C(=O)c4ccncc4)no3)cc2c1	none
Cc1ccc(NC(=O)COc2nc(C)nc3ccccc23)c(Cl)c1	none
C[C@@H]1CN([C@@H](C)CO)C(=O)c2cccc(NC(=O)Nc3ccc(F)cc3)c2O[C@@H]1CN(C)S(=O)(=O)c1ccc(Cl)cc1	none
COCc1ccc(C(=O)N2CC(=O)N(CC(C)C)CC(OCc3ccccn3)C2)s1 (configuration not stated)	none
O=C(O)CC1(CC(=O)Nc2ccc(OC(F)(F)F)cc2)CCCC1	none
CCn1ncnc1C(C)NC(=O)c1nc(C(C)C)cs1 (configuration not stated)	none
Cc1ccc2c(c1C)-n1cccc1C1(CCN(C(=O)COc3ccc(Cl)cc3)CC1)N2	none
COC(=O)c1ccc(NC(=O)c2ccccc2SC)cc1	none
O=C(c1sc2cc(Cl)ccc2c1Cl)N1c2ccccc2Sc2ccccc21	Tgondii IFNg -80
Cc1ncsc1Cn1nc(C2CCNCC2)n(Cc2ccccc2)c1=O	none

Screening results (PubChem BioAssay)
